Activity calls are given as the source filed them.
What was measured:
[1] = E. coli DRC41 culture turbidity changes, primary screen, E. coli filamentation inducer project, strain DRC41, OD650, 48 h (AID 1152);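 also: E. coli MC1000 strain DRC41 lacking acrAB efflux pump and sulA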; details: E. coli DRC41 (acrAB sulA), higher = more signal, called active from +8 up or from −8 down
[2] = small-molecule binders of probe aLefty1, primary screen, biochemical, small-molecule microarray, 635/667 nm fluorescence (AID 1153); details: higher = more signal;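 also: score merges spot fluorescence with signal-to-noise ratio from the scanned slide images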
[3] = PSAC antagonists in infected red cells, primary screen, cell-based, P. falciparum Indochina, OD700, 1 h (AID 1154); details: P. falciparum Indochina infected RBC osmotic lysis, higher = more signal, called active from +8 up or from −8 down
[4] = PSAC antagonists in infected red cells, primary screen, cell-based, P. falciparum Indochina, OD700, 2 h (AID 1155);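 also: lysis reports solute entry through the parasite surface anion channel PSAC; channel blockers reduce lysis of infected cells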; details: P. falciparum Indochina infected erythrocytes, osmotic lysis OD700; higher = more signal, called active from +8 up or from −8 down
[5] = osmotic lysis modulators in infected erythrocytes, primary screen, PSAC antagonist project, cell-based, P. falciparum Indochina, OD700, 3 h (AID 1156); details: higher = more signal, called active from +8 up or from −8 down
[6] = PSAC antagonists in infected red cells, primary screen, cell-based, P. falciparum Indochina, OD700, 18 h (AID 1157); details: P. falciparum Indochina infected erythrocytes, osmotic lysis OD700, 18 h; higher = more signal, called active from +8 up or from −8 down
[7] = modulators of S6 phosphorylation in cells, primary screen, cell-based, A549, cytoblot, luminescence, serum-stimulated (AID 1158); details: A549 phospho-S6 cytoblot, 5 h, higher = more signal;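 also: serum-stimulated A549 lung adenocarcinoma cells; signal is phosphorylated S6 detected by cytoblot immunostaining with HRP secondary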
[8] = target: NADPH oxidase 2 (Homo sapiens) (UniProt P04839); experiment: NOX2-dependent H2O2 signal modulators, primary screen, NOX inhibitor project, cell-based, HEK293-NOX2, PMA-stimulated, Amplex Red fluorescence (AID 1159); details: 45 min, higher = more signal, called active from +8 up or from −8 down; also: test concentration not given here
[9] = target: NADPH oxidase 4 (Homo sapiens) (UniProt Q9NPH5); experiment: NOX4-dependent H2O2 signal modulators, primary screen, NOX inhibitor project, cell-based, HEK293-NOX4, tetracycline-induced, Amplex Red fluorescence (AID 1160); details: 45 min, higher = more signal, called active from +8 up or from −8 down
[10] = target: NADPH oxidase 5 (Homo sapiens) (UniProt Q96PH1); experiment: NOX5-dependent H2O2 signal modulators, primary screen, NOX inhibitor project, cell-based, HEK293-NOX5, Amplex Red fluorescence (AID 1161); details: HEK293-NOX5, ionomycin, 45 min, higher = more signal
[11] = A549 cell viability effects, profiling panel, calcein-AM fluorescence, 48 h, basal (AID 1162); details: higher = more signal; also: test concentration not given here
[12] = adipocyte viability effects, profiling panel, cell-based, 3T3-L1 adipocytes, calcein-AM fluorescence, 48 h, basal (AID 1163); details: 3T3-L1 adipocytes viability, higher = more signal; also: test concentration not given here
[13] = HepG2 cell viability effects, profiling panel, calcein-AM fluorescence, 48 h, basal (AID 1164); details: higher = more signal; also: test concentration not given here
[14] = MM1S cell viability effects, profiling panel, calcein-AM fluorescence, 48 h, basal (AID 1165); details: higher = more signal;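 also: viability of MM1S multiple myeloma cells under basal unstimulated conditions; test concentration not given here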
[15] = basal RPMI8226 viability, no added stimulus, profiling panel, cell-based, calcein-AM fluorescence, 48 h, PK04 Diversity Set (AID 1166); details: RPMI8226 myeloma viability, higher = more signal;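 also: cells grown under basal conditions without added stimulus; test concentration not given here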
[16] = basal HepG2 mitochondrial membrane potential changes, profiling panel, cell-based, JC-1 fluorescence, 24 h, 100 nL compound (AID 1167); details: higher = more signal; also: test concentration not given here
[17] = basal 3T3-L1 adipocyte mitochondrial potential changes, profiling panel, cell-based, JC-1 fluorescence, 3T3-L1 adipocytes, 24 h, 100 nL compound (AID 1168); details: JC-1 mitochondrial fluorescence, higher = more signal, called active from +8 up or from −8 down; also: test concentration not given here
[18] = basal RPMI8226 mitochondrial membrane potential changes, profiling panel, cell-based, JC-1 fluorescence, 24 h, 100 nL compound (AID 1169); details: RPMI8226 myeloma, JC-1 mitochondrial potential fluorescence, higher = more signal; also: test concentration not given here
[19] = basal MM1S mitochondrial membrane potential changes, profiling panel, cell-based, JC-1 fluorescence, 24 h, 100 nL compound (AID 1170); details: higher = more signal; also: test concentration not given here
[20] = A549 lung cancer cell viability effects, profiling panel, resazurin fluorescence, 24 h, PK04 Diversity Set (AID 1171); details: higher = more signal, called active from +8 up or from −8 down; also: test concentration not given here

Sequence of NADPH oxidase 5 (Homo sapiens) (Q96PH1 whole entry, looked up): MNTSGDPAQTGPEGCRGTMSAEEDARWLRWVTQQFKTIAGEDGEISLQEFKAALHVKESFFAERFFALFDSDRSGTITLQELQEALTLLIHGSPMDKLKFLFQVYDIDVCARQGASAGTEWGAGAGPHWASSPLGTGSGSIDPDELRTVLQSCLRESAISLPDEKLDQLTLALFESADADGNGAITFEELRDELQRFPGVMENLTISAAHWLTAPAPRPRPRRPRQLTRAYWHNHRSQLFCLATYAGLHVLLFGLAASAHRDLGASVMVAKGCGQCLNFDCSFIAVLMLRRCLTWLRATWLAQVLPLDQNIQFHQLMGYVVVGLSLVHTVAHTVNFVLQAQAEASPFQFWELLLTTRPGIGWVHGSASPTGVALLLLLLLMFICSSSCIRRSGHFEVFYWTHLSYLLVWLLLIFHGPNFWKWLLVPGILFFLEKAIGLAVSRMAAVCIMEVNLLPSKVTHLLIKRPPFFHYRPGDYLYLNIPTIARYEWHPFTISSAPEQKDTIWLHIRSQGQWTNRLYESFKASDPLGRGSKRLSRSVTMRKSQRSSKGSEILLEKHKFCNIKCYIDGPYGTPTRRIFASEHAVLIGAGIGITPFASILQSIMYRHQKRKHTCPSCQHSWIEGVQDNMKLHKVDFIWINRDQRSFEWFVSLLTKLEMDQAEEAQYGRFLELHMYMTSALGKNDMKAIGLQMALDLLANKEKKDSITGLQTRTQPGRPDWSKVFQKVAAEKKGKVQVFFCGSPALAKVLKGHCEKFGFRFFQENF
Sequence of NADPH oxidase 4 (Homo sapiens) (Q9NPH5 whole entry, looked up): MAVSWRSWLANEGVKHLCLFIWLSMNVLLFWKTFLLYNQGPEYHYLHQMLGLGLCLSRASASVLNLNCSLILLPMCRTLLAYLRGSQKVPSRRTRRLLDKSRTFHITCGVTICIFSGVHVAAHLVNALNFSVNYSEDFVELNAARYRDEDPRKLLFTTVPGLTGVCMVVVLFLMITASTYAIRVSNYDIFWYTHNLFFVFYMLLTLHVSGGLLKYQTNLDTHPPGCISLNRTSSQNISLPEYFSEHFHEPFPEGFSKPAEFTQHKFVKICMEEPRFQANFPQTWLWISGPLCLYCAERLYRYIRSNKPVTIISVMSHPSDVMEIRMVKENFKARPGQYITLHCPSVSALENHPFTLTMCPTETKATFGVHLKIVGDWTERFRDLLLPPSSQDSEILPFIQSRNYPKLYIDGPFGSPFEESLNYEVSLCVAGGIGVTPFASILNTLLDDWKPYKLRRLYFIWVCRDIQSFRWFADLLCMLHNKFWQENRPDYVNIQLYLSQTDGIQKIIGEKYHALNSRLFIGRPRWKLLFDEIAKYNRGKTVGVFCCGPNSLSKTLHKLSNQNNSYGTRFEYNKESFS
Sequence of NADPH oxidase 2 (Homo sapiens) (P04839 whole entry, looked up): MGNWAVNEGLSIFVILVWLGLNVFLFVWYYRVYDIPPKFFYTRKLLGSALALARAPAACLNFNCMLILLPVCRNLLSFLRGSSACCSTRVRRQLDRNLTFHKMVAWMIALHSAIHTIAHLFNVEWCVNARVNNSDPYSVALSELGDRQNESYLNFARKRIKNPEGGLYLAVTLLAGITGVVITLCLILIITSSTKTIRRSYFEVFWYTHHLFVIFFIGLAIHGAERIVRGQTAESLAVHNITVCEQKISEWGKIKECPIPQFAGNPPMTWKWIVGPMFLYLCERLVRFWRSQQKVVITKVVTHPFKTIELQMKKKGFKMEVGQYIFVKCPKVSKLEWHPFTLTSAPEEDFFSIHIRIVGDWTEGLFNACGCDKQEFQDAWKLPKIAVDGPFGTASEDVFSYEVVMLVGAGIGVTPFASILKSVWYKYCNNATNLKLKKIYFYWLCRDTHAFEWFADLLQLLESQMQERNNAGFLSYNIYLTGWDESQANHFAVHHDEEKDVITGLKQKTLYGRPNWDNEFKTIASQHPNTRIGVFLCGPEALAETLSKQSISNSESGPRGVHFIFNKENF

| Structure (SMILES) | z-score [1] | composite z-score [2] | z-score [3] | z-score [4] | z-score [5] | z-score [6] | z-score [7] | z-score [8] | z-score [9] | z-score [10] | z-score [11] | z-score [12] | z-score [13] | z-score [14] | z-score [15] | z-score [16] | z-score [17] | z-score [18] | z-score [19] | z-score [20] |
| --- | --- | --- | --- | --- | --- | --- | --- | --- | --- | --- | --- | --- | --- | --- | --- | --- | --- | --- | --- | --- |
| CC1CC/C=C\[C@H]2OC34C=CCN(CCN5CCOCC5)C(=O)[C@H]3N(CCCCCCO)C(=O)[C@@H]4C2C(=O)O1 (stereo not given in full) | -0.044 (inactive) | -0.187 | 0.592 (inactive) | 0.267 (inactive) | 0.215 (inactive) | 0.182 (inactive) | -0.375 | 0.726 (inactive) | -0.0532 (inactive) | 1.96 | 0.919 | 0.24 | 1.1 | 1.42 | -0.575 | 0.37 | -0.44 (inactive) | -0.0357 | 0.606 | -0.116 (inactive) |
| CO[C@H]1O[C@H](CO)[C@@H](OC(=O)Nc2ccc(C(F)(F)F)cc2)[C@H](OC(=O)Nc2ccccc2-c2ccccc2)[C@@H]1OC(=O)Nc1ccccc1-c1ccccc1 | 0.0065 (inactive) | 0.534 | 4.11 (inactive) | 1.04 (inactive) | 0.14 (inactive) | 0.817 (inactive) | 0.672 | -0.803 (inactive) | -0.549 (inactive) | -1.23 | -1.34 | -0.029 | -0.745 | -0.413 | -0.909 | -0.58 | 0.688 (inactive) | -0.172 | -0.35 | -1.35 (inactive) |
| C=CC[C@]1(C(=O)OC)N=C(c2ccc(OCCCO)cc2)O[C@H]1c1ccccc1N=[N+]=[N-] | -0.908 (inactive) | 1.06 | 30.3 (active) | 26.5 (active) | 5.34 (inactive) | 4.92 (inactive) | 0.26 | -1.89 (inactive) | 0.988 (inactive) | -0.21 | -1.22 | 0.617 | -0.491 | -0.54 | -2.37 | 0.54 | 0.147 (inactive) | -1.13 | 0.676 | -1.6 (inactive) |
| NC(=O)NCC#Cc1ccc2c(c1)[C@]1(C(=O)N2)[C@H](C(=O)N2CCCCCCC2)[C@H]2C(=O)O[C@H](c3ccccc3)[C@H](c3ccccc3)N2[C@@H]1c1ccc(O)cc1 | -0.504 (inactive) | 2.3 | -0.268 (inactive) | -0.0915 (inactive) | -0.117 (inactive) | -0.0064 (inactive) | -0.602 | 1.67 (inactive) | 0.541 (inactive) | 1.15 | -0.491 | -0.542 | -0.0358 | -0.499 | -0.193 | -1.98 | -0.35 (inactive) | -0.981 | 0.0512 | -0.0116 (inactive) |
